About 79,000 compounds went through this panel and 15% of them were active in at least one assay; those are over-represented in the sample as a whole. No stated cut-off is given here; in the data, active means growth inhibition above about 70%; inactive means the rest.
Experiments:
[1] = NCI Yeast Anticancer Drug Screen. Data for the rad50 strain (AID 155);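 further: 0% = growth of vehicle-only cultures of the same strain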; details: S. cerevisiae rad50 strain growth inhibition; at 50.0 µM; hits give high values
How it was run: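 Genetically altered yeast (DNA repair pathway); compound treatment; growth inhibition vs vehicle ctrl.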

[2] = NCI Yeast Anticancer Drug Screen. Data for the mec2-1 strain (AID 157); details: S. cerevisiae mec2-1 strain, at 50.0 µM, hits give high values
How it was run: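 Yeast mec2-1 mutant treated with compound. Readout: growth inhibition vs vehicle controls.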

[3] = NCI Yeast Anticancer Drug Screen. Data for the sgs1 mgt1 strain (AID 161);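 further: 0% = growth of cultures given vehicle only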; details: S. cerevisiae sgs1 mgt1 strain, at 50.0 µM, hits give high values
How it was run: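 Genetically altered yeast, compound exposure, growth inhibition relative to vehicle.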

[4] = NCI Yeast Anticancer Drug Screen. Data for the cln2 rad14 strain (AID 165);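 further: 0% = growth equal to vehicle treated cultures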; details: S. cerevisiae cln2 rad14 strain, at 50.0 µM, hits give high values
How it was run: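 cln2 rad14 yeast strain; compound exposure; growth inhibition read vs vehicle controls.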

[5] = NCI Yeast Anticancer Drug Screen. Data for the bub3 strain (AID 167); details: S. cerevisiae bub3 mutant strain, at 50.0 µM, hits give high values
How it was run: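 Yeast carrying a defined mutation is treated with each compound, and growth is compared with that of vehicle-exposed cells to give inhibition.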

[6] = NCI Yeast Anticancer Drug Screen. Data for the mlh1 rad18 strain (AID 175); details: S. cerevisiae mlh1 rad18 strain growth inhibition; at 50.0 µM; hits give high values
How it was run: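 Yeast w/ defined DNA-repair lesions; compound exposure; growth vs vehicle controls → % inhibition.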

Measured: growth inhibition

N#CCCCCBr
inactive: [1] 12.4% | [2] 6.95% | [3] -4.2% | [4] -50.7% | [5] 15.6% | [6] 7.5%

CC1=NN2C(=O)CSC2=NC(C)(C)C1
inactive: [1] -5.35% | [2] -12.8% | [3] 7.45% | [4] 25.9% | [5] -5.75% | [6] -9.95%

O=c1[nH]nc(NC2Nc3ccccc3N2)c2ccccc12
inactive: [1] 17.3% | [2] 15.1% | [3] 9.15% | [4] -19.2% | [5] 6.6% | [6] 13.4%

From PubChem BioAssay (NCI)
